Test results from the supplement of paper PMC9135407.
“And” between values parts separate entries of the source, which are not always exact repeats. Equal values may be shown once. Where a name gives a salt, the structure may show the parent alone. About 620 (11%) of roughly 5,800 compounds showed activity. Shown is part of a subset that was picked to be rich in actives. A number with no mark means an inactive call.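 How the source made its calls: active = score above a cut-off or among the top three wells of a plate; in these data no inactive exceeds 0.85.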

Test system: primary human hepatic stellate cells (donor 1)
Experiment: scaled lipid accumulation score (0 = DMSO-like, 1 = nortriptyline-like); higher = stronger HSC inactivation (lipid re-accumulation), active = hit call of the paper
Settings: 48 h
[1] = library stock concentration: 3.33 mM
[2] = library stock concentration: 10 mM
[3] = library stock concentration: 1 mM
[4] = library stock concentration: 80 uM
[5] = library stock concentration: 400 uM
[6] = library stock concentration: 2 mM

Which results are given for `Cc1nnc(C(C)C)n1C1C[C@H]2CC[C@@H](C1)N2CC[C@H](NC(=O)C1CCC(F)(F)CC1)c1ccccc1` (stereo in doubt) [Maraviroc]?
scaled lipid accumulation score [1]: ≤ 0; scaled lipid accumulation score [2]: ≤ 0

How did the “scaled lipid accumulation score” value [3] turn out when `COc1ccc(/C=C/c2cc(Cl)cc(Cl)c2)cc1` was run?
Its value is ≤ 0.

How did the “scaled lipid accumulation score” value [3] turn out when `CCCCCCCCCCCCCCCNC(=O)C1CCCCC1` [N-Cyclohexanecarbonylpentadecylamine] was run?
The value was ≤ 0.

`CCN(CC)CCCN(c1ccccc1)C1Cc2ccccc2C1` [Aprindine hydrochloride] was tested. Which “scaled lipid accumulation score” value [2] did it give?
Its value is 0.262.

Which “scaled lipid accumulation score” value [2] does the source give for `O=C(O)CCC/C=C\C[C@@H]1[C@@H](/C=C/[C@H](O)C2Cc3ccccc3C2)[C@@H](F)C[C@@H]1O` here?
Its value is ≤ -0.07.

For `CC1(C)CC(=O)c2c(C(F)(F)F)nn(-c3ccc(C(N)=O)c(N[C@H]4CC[C@H](OC(=O)CN)CC4)c3)c2C1` [listing 1 of 2 here], which “scaled lipid accumulation score” value [2] is on record?
Its value is 1.05 (active).

With `CC1(C)CC(=O)c2c(C(F)(F)F)nn(-c3ccc(C(N)=O)c(N[C@H]4CC[C@H](OC(=O)CN)CC4)c3)c2C1` [listing 2 of 2 here] as the compound, how does the “scaled lipid accumulation score” value [1] read?
The value was 0.77.

For `CC1(C)CC(=O)c2c(C(F)(F)F)nn(-c3ccc(C(N)=O)c(N[C@H]4CC[C@H](O)CC4)c3)c2C1`, which “scaled lipid accumulation score” value [1] is on record?
The value was 0.635.

What about the “scaled lipid accumulation score” value [2] of the same compound?
Its value is 0.742.

Which “scaled lipid accumulation score” value [2] does the source give for `c1ccc(COCCCc2c[nH]cn2)cc1` [Proxyfan Oxalate] here?
The value was ≤ 0.

Which “scaled lipid accumulation score” value [2] does the source give for `CC(C)(S)C(N)C(=O)O` (racemic) here?
The value was ≤ 0.

For `Cc1cc(Nc2cc(N3CCN(C)CC3)nc(Sc3ccc(NC(=O)C4CC4)cc3)n2)n[nH]1`, which “scaled lipid accumulation score” value [4] is on record?
The value was 0.003.

And the “scaled lipid accumulation score” value [5]?
The value was 0.063.

And the “scaled lipid accumulation score” value [6]?
Its value is 0.248.

What about the “scaled lipid accumulation score” value [2] of the same compound?
The value was 0.47.

With `Cc1cc(Nc2cc(N3CCN(C)CC3)nc(/C=C/c3ccccc3)n2)n[nH]1` as the compound, how does the “scaled lipid accumulation score” value [2] read?
Its value is 0.603.

`Cc1cc(Nc2cc(N3CCN(C)CC3)nc(Sc3ccc(NC(=O)C4CC4)cc3)n2)n[nH]1` [Tozasertib (VX-680, MK-0457) (10 mM)] was tested. Which “scaled lipid accumulation score” value [2] did it give?
The value was 0.456.

`Cc1cc(Nc2cc(N3CCN(C)CC3)nc(C=Cc3ccccc3)n2)n[nH]1` was tested. Which “scaled lipid accumulation score” value [1] did it give?
The value was 1.06 (active).

For `Cc1cc(Nc2cc(N3CCN(C)CC3)nc(Sc3ccc(NC(=O)C4CC4)cc3)n2)n[nH]1` [Tozasertib (VX-680, MK-0457) (0.4 mM)], which “scaled lipid accumulation score” value [5] is on record?
Its value is ≤ -0.005.

With `Cc1cc(Nc2cc(N3CCN(C)CC3)nc(Sc3ccc(NC(=O)C4CC4)cc3)n2)n[nH]1` [VX-680 (Tozasertib, MK-0457)] as the compound, how does the “scaled lipid accumulation score” value [1] read?
The value was 0.193.

What about the “scaled lipid accumulation score” value [2] of the same compound?
Its value is 0.038.

Which “scaled lipid accumulation score” value [6] does the source give for `Cc1cc(Nc2cc(N3CCN(C)CC3)nc(Sc3ccc(NC(=O)C4CC4)cc3)n2)n[nH]1` [Tozasertib (VX-680, MK-0457) (2 mM)] here?
The value was ≤ -0.005.

How did the “scaled lipid accumulation score” value [1] turn out when `Cn1cc(-c2cnn3c(N)c(Br)c([C@@H]4CCCNC4)nc23)cn1` was run?
Its value is ≤ 0.

And the “scaled lipid accumulation score” value [2]?
The value was 0.521.

Which “scaled lipid accumulation score” value [3] does the source give for `CCCCCCCCCCCCCCCC(=O)N[C@H](CN1CCOCC1)[C@H](O)c1ccccc1` (racemic) here?
The value was ≤ -0.021.

How did the “scaled lipid accumulation score” value [3] turn out when `CCCCC[C@H](O)/C=C/[C@H]1[C@H](O)CC(=O)[C@@H]1CCCCCCCO` [Prostaglandin E1 Alcohol] was run?
The value was 0.129.

Which “scaled lipid accumulation score” value [3] does the source give for `O=C1C(c2ccccc2)N(c2ccc(Br)cc2)C(=O)N1c1ccc(Br)cc1` (stereo not drawn) here?
Its value is ≤ 0.

Which “scaled lipid accumulation score” value (library stock concentration: 4.9 mM) does the source give for `CC[C@H](C)C(=O)O[C@H]1C[C@H](O)C=C2C=C[C@H](C)[C@H](CC[C@@H]3C[C@@H](O)CC(=O)O3)[C@H]21` [Pravastatin lactone] here?
The value was ≤ 0.

Which “scaled lipid accumulation score” value [2] does the source give for `O=C1NCN(c2ccccc2)C12CCN(CCCC(c1ccc(F)cc1)c1ccc(F)cc1)CC2` [Fluspirilene] here?
Its value is 1.02 (active).

For `O=C1NCN(c2ccccc2)C12CCN(CCCC(c1ccc(F)cc1)c1ccc(F)cc1)CC2` [Fluspirilen], which “scaled lipid accumulation score” value is on record?
Its value is ≤ 0.

With `CCNC(=O)N1CCN(CCCC(c2ccc(F)cc2)c2ccc(F)cc2)CC1` [Amperozide hydrochloride] as the compound, how does the “scaled lipid accumulation score” value [2] read?
Its value is 0.661.

`O=C(Nc1ccc(C(F)(F)F)cn1)N1CCN(c2ncccc2C(F)(F)F)CC1` was tested. Which “scaled lipid accumulation score” value [2] did it give?
The value was 0.012.

Which “scaled lipid accumulation score” value (library stock concentration: 9.1 mM) does the source give for `CCCC[C@@H](C)/C=C(C)/C=C(\C)C(=O)NC1=C[C@@](O)(/C=C/C=C/C=C/C(=O)NC2=C(O)CCC2=O)[C@@H]2O[C@@H]2C1=O` [Manumycin A] here?
Its value is 0.793.

How did the “scaled lipid accumulation score” value [2] turn out when `C=CC(=O)Nc1cc2c(Nc3ccc(F)c(Cl)c3)ncnc2cc1OCCCN1CCOCC1` [listing 1 of 2 here] was run?
Its value is 0.983 (active).

For `C=CC(=O)Nc1cc2c(Nc3ccc(F)c(Cl)c3)ncnc2cc1OCCCN1CCOCC1` [listing 2 of 2 here], which “scaled lipid accumulation score” value [4] is on record?
Its value is 0.045.

And the “scaled lipid accumulation score” value [5]?
Its value is ≤ -0.009 and ≤ -0.005.

What about the “scaled lipid accumulation score” value [6] of the same compound?
The value was 0.07 and ≤ -0.005.

And the “scaled lipid accumulation score” value [2]?
The value was 0.314.

How did the “scaled lipid accumulation score” value [2] turn out when `COc1cc2ncnc(Nc3ccc(F)c(Cl)c3)c2cc1OCCCN1CCOCC1` [Gefitinib (ZD1839)] [listing 1 of 2 here] was run?
The value was 1.05 (active).

How did the “scaled lipid accumulation score” value [6] turn out when `COc1cc2ncnc(Nc3ccc(F)c(Cl)c3)c2cc1OCCCN1CCOCC1` [Gefitinib (ZD1839, Iressa) (2 mM)] was run?
Its value is 0.864 (active).

`C=CC(=O)Nc1ccc2ncnc(Nc3cccc(Br)c3)c2c1` was tested. Which “scaled lipid accumulation score” value [1] did it give?
The value was 0.014.

And the “scaled lipid accumulation score” value [2]?
The value was 0.802.

How did the “scaled lipid accumulation score” value [5] turn out when `C=CC(=O)Nc1cc2c(Nc3ccc(F)c(Cl)c3)ncnc2cc1C#CC(C)(C)N1CCN(C)CC1` was run?
The value was 0.879 (active).

How did the “scaled lipid accumulation score” value [2] turn out when `COc1cc2ncnc(Nc3ccc(F)c(Cl)c3)c2cc1OCCCN1CCOCC1` [Gefitinib (ZD1839, Iressa) (10 mM)] was run?
The value was 0.94 (active).

`COc1cc2ncnc(Nc3ccc(F)c(Cl)c3)c2cc1OCCCN1CCOCC1` [Gefitinib (ZD1839, Iressa) (0.4 mM)] was tested. Which “scaled lipid accumulation score” value [5] did it give?
The value was 0.081.

Which “scaled lipid accumulation score” value [4] does the source give for `COc1cc2ncnc(Nc3ccc(F)c(Cl)c3)c2cc1OCCCN1CCOCC1` here?
Its value is ≤ -0.003.

What about the “scaled lipid accumulation score” value [5] of the same compound?
The value was ≤ -0.009.

What about the “scaled lipid accumulation score” value [6] of the same compound?
The value was 0.19.

And the “scaled lipid accumulation score” value [2]?
Its value is 0.65.

`COc1cc2ncnc(Nc3ccc(F)c(Cl)c3)c2cc1OCCCN1CCOCC1` [Gefitinib (ZD1839)] [listing 2 of 2 here] was tested. Which “scaled lipid accumulation score” value [1] did it give?
The value was 0.43.

`COc1cc2ncnc(Nc3ccc(F)c(Cl)c3)c2cc1OCCCN1CCOCC1` [Gefitinib] was tested. Which “scaled lipid accumulation score” value (library stock concentration: 4.5 mM) did it give?
The value was 0.19.

With `CC(=O)OCC(=O)[C@@]1(O)[C@H](OC(C)=O)C[C@H]2[C@@H]3CCC4=CC(=O)C=C[C@]4(C)[C@@]3(F)[C@@H](O)C[C@@]21C` [Triamcinolone diacetate] as the compound, how does the “scaled lipid accumulation score” value [2] read?
Its value is ≤ 0.
